Source: PubChem (National Center for Advancing Translational Sciences (NCATS))
Shiga inhibitor – A qHTS for Small Molecule Inhibitors of Shiga Toxin. inhibition, % at 38.7 µM. Vero cells, Shiga toxin protein synthesis inhibition reporter. 9.2% of 290,000 active; in the data active = inhibition mostly above about 28%, no sharp cut-off; inactive = mostly below about 43%
NS1 function inh – qHTS Assay for Inhibitors of Influenza NS1 Protein Function | Potency, µM (series often up to 46.1 µM) | 0.4% of 270,000 active; calls by dose curve; note: actives are rising curves; nearly all actives have a fitted effect of over 50% in size
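S. cerevisiae expressing influenza A NS1, grown in glucose, washed, then diluted 1:100 into pH 6.0 -URA galactose medium with 23 nl compound. Growth recovery read as OD600; NS1-free strain serves as control.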
LmPK inh – qHTS Assay for Inhibitors of Leishmania Mexicana Pyruvate Kinase (LmPK) | Q27686 | purified LmPK, Kinase-Glo ATP luminescence, 1 h | Potency, µM (top dose mostly 57.5 µM), actives largely listed as inhibitors | 0.37% of 290,000 active | AID 1721, 2009
Target sequence (Q27686 whole entry, looked up): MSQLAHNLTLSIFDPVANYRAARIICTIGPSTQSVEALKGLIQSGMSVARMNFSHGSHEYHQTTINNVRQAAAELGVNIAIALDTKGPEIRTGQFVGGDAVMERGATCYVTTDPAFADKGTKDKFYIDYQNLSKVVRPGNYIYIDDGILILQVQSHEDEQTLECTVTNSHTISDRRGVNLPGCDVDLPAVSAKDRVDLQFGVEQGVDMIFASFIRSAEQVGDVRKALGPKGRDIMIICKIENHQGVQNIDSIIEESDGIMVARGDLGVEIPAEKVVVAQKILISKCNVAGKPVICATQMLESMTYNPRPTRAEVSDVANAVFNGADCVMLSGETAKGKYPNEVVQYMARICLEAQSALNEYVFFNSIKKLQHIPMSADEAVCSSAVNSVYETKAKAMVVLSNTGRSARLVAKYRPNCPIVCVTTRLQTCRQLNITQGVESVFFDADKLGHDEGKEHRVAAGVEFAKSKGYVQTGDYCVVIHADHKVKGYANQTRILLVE
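0.1 nM LmPK, 0.5 mM PEP, 0.1 mM ADP; 50 mM imidazole pH 7.2, 7 mM MgCl2, 50 mM KCl; 1 h RT. Kinase-Glo luminescence readout, normalized to no-enzyme (full inhibition) and uninhibited wells.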
Giardia FBPA inh – qHTS Assay for Inhibitors of Fructose-1,6-bisphosphate Aldolase from Giardia Lamblia; A8B2U2; purified Giardia FBPA; Potency, µM (titrated, usually from 59.6 µM), actives largely listed as inhibitors; 0.71% of 290,000 active; note: nearly all actives have a fitted effect of over 55% in size
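40 nM FBPA preincubated 10 min at RT with compound (up to 57.5 uM final), then substrate plus GAPDH/TPI/NAD/arsenate coupling and diaphorase/resazurin added. Fluorescence read after 20 min at RT, 525/598 nm.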
Cycloheximide cs – Cycloheximide Counterscreen for Small Molecule Inhibitors of Shiga Toxin; 12% of 300,000 active; cell reporter, cycloheximide protein synthesis inhibition counterscreen; max response, %; in the data active = max response mostly above about 13%, no sharp cut-off; inactive = mostly below about 14%; note: read at 38.3 µM for the half of the compounds with a filed dose
Each line names hits and unclear results; the compound was inactive in the other large screens. This is a sample that favours compounds with a hit; in the whole collection about 14% have one here. Unless noted, calls come from the whole dose curve; as a rule, active = well fitted curve in the direction sought with a large enough effect; inconclusive = small, poorly fitted or top-dose-only effect, or another doubt; inactive = no such curve, though single readings can be large; an effect the other way counts as inactive or inconclusive.

Cc1cnc(CNc2ccnc(-c3ccccc3Cl)n2)cn1	none (no result: Shiga inhibitor, NS1 function inh, LmPK inh, Cycloheximide cs)
CCCc1ccc(-c2cc(N)n[nH]2)cc1	Cycloheximide cs 29.7
CC(=O)C(C)n1c(CN2CCN(C(=O)c3ccco3)CC2)nc2c1c(=O)n(C)c(=O)n2C (stereo unspecified)	none
CC(C)C(=O)N/N=C/c1ccc(OCc2ccccc2)cc1	none
CCC(CC)C(=O)c1c[nH]c(C(=O)NCc2ccccc2OC)c1	none
O=c1[nH]c(CN2CCN(S(=O)(=O)c3cccs3)CC2)nc2c(Br)cc(Br)cc12	none (no result: NS1 function inh)
O=C(Nc1ccc(Cl)c(Cl)c1)c1cccnc1	Cycloheximide cs 35 (no result: Shiga inhibitor)
Cn1cccc1CC(=O)N/N=C/c1ccco1	none
Cc1ccc(C(=O)Nc2nnc(C3CCCCC3)s2)o1	Shiga inhibitor 89.7, Cycloheximide cs 21.2
CC(=O)Nc1ccc(S(=O)(=O)NNc2cccc(C)c2)cc1	none (no result: Giardia FBPA inh)
COC(=O)C1CCN(C(=O)c2ccc3nccnc3c2)CC1	none (no result: Giardia FBPA inh)
CC(=O)c1ccc(N2CCN(C(=O)c3cc4c(s3)CCCC4)CC2)cc1	Shiga inhibitor 71, Cycloheximide cs 18 (no result: NS1 function inh)
c1ccc(OCCOCCSc2ncccn2)cc1	Cycloheximide cs 20
Cc1nc(-c2cccc(NC(=O)Cc3ccccc3)c2)cs1	Cycloheximide cs 32.1 (no result: NS1 function inh)
CCOC(=O)C1(CCOC)CCN(Cc2nc(C(C)C)cs2)CC1	Shiga inhibitor 68.3, Cycloheximide cs 29.5
CCOc1ccc(C(=O)Nc2ncccc2Cl)cc1	Shiga inhibitor 71, Cycloheximide cs 42
O=C(c1cnccn1)N1CCCC(N2CCN(c3cccc(Cl)c3)CC2)C1 (stereo unspecified)	none (no result: Giardia FBPA inh)
CNS(=O)(=O)c1cccc(C(=O)Nc2cccnc2)c1	none
CC(=O)Nc1cccc(O)c1	none (no result: Shiga inhibitor, NS1 function inh, LmPK inh, Cycloheximide cs)
O=C(O)c1ccccc1SCCS(=O)(=O)c1ccc(Cl)cc1Cl	none
CCN(c1ccccc1)S(=O)(=O)c1ccc(Cl)c(NC(=O)COC(=O)c2cc(O)c3ccccc3c2O)c1	Shiga inhibitor 36.1, Giardia FBPA inh 5µM, Cycloheximide cs 11.8
O=C(CCCc1ccccc1)Nc1ccccc1C(F)(F)F	Cycloheximide cs 13 (no result: Shiga inhibitor)
C/C(CC(=O)Nc1ccc2c(c1)OCCO2)=N\NC(=O)c1ccc([N+](=O)[O-])cc1Cl	none
Cc1c(Cl)cccc1NC(=S)N(Cc1cccs1)C1CCCC1	Cycloheximide cs 16
COc1ccc(C(=O)c2c[nH]c3ccccc23)cc1	Shiga inhibitor 65, Cycloheximide cs 61
CCN(Cc1ccncc1)Cc1c(O)ccc2cc(Br)ccc12	Giardia FBPA inh 8.89µM (no result: NS1 function inh)
Cc1cccc(NC(=O)C2CCN(C(=O)[C@@H]3Cc4ccccc4CN3)CC2)c1	none
O=C(NNC(=O)c1ccccc1C(=O)O)c1ccc(O)cc1	Cycloheximide cs 23
O=C(Nc1ccc(-c2nc3ccccc3[nH]2)cc1)c1ccc2c(c1)OCO2	Cycloheximide cs 28 (no result: Giardia FBPA inh)
O=C1OC2(c3cc(I)c(O)c(I)c3Oc3c2cc(I)c(O)c3I)c2c(Cl)c(Cl)c(Cl)c(Cl)c21	Giardia FBPA inh inconclusive (no result: NS1 function inh, LmPK inh)
O=C(Nc1ccccc1N1CCOCC1)c1cccnc1	none (no result: NS1 function inh)
Cc1sc(N)nc1-c1c(C)n(C)c2ccccc12	none
CCCCc1nc2c(c3c1C[C@H](C)OC3)CN(C(=O)Nc1cccc(C#N)c1)CC2	none (no result: Shiga inhibitor, NS1 function inh, Cycloheximide cs)
O=C(NC(=S)Nc1ccc(Cc2ccncc2)cc1)c1ccccc1	Cycloheximide cs 37
CN1CCN(c2ncc3nc(-c4ccc(Cl)cc4)c(=O)n(C)c3n2)CC1	none (no result: Shiga inhibitor, NS1 function inh, LmPK inh, Cycloheximide cs)
COc1ccc(CCNC(=O)COc2ccc(S(=O)(=O)N3CCOCC3)cc2C)cc1	none
CN(C)S(=O)(=O)c1ccc(C(=O)OCc2ccc([N+](=O)[O-])cc2)cc1	Cycloheximide cs 13
S=C(NCCc1ccccc1)NCc1cccc(Cl)c1	Shiga inhibitor 23.2 (no result: Giardia FBPA inh)
CC(O)CNC(=O)C1CCN(Cc2ccc(OCc3ccccc3)cc2)CC1 (stereo unspecified)	Shiga inhibitor 130, Cycloheximide cs 37
Cc1cccc(-n2ccc(=O)c(C(=O)Nc3ccc(S(=O)(=O)Nc4onc(C)c4C)cc3)n2)c1	none (no result: Giardia FBPA inh)
Cc1cc(/C=C(\C#N)C(=O)NCc2ccco2)c(C)[nH]1	none
Brc1cc(Cc2nnc(-c3ccccc3)o2)c(Br)s1	Cycloheximide cs 14
CCOc1ccc(NC(=O)c2cccnc2SC)cc1	Cycloheximide cs 22 (no result: NS1 function inh)
O=C(Cn1ncc(N2CCOCC2)c(Cl)c1=O)c1ccc(Cl)cc1	none
CC(C)(C)c1ccc(OCC(=O)Nc2ccc(C(=O)Nc3ccccc3C(=O)O)cc2)cc1	none
Cc1nc2c(-c3ccc(F)cc3)c(C)nn2c(N2CCOCC2)c1C	none
CCc1ccccc1NC(=O)c1cc2sccc2n1C	Shiga inhibitor 42.3, Cycloheximide cs 49.0
Cc1ccc(NC(=S)N/N=C2/CCCCc3ccccc32)cc1	Cycloheximide cs 17
Cc1ccc(S(=O)(=O)CCC(=O)Nc2nc3c(s2)CCCC3)cc1	none
O=C(Cc1ccc(Cl)cc1)Nc1ccc2c(c1)C(=O)NC2=O	none
O=C(Nc1ccc(O)c(-c2nc3ccccc3o2)c1)C1(c2ccc(Cl)cc2)CCCC1	none
CN(C)c1oc(/C=C/c2ccccc2)nc1C#N	Shiga inhibitor 48, Cycloheximide cs 44
O=C(N/N=C/C=C/c1ccccc1[N+](=O)[O-])c1cccnc1	none
Fc1ccccc1NC(=S)NCCc1cccc(Cl)c1	Shiga inhibitor 77.6, Cycloheximide cs 40.3 (no result: Giardia FBPA inh)
Cc1ccc(NC(=O)c2cc(=O)n(Cc3ccccc3)c(=O)[nH]2)cc1C	none (no result: NS1 function inh)
Cc1ccccc1C(=O)NNC(=O)c1ccc(F)cc1	Cycloheximide cs 20
Cc1ccnc(N/N=C/c2ccco2)n1	Giardia FBPA inh inconclusive, Cycloheximide cs 41
N#CCCCS(=O)(=O)c1nnnn1-c1ccc(F)cc1Br	none (no result: Shiga inhibitor, NS1 function inh, LmPK inh, Cycloheximide cs)
COC(=O)[C@H](Cc1ccccc1)[C@@H](C)OS(N)(=O)=O	none
O=[N+]([O-])c1ccc(Cc2nnc(-c3ccc(F)cc3)o2)cc1	Shiga inhibitor 75, Cycloheximide cs 33 (no result: NS1 function inh)
COC(=O)c1cc(NC(=O)C2COc3ccccc3O2)ccc1Cl (stereo unspecified)	Shiga inhibitor 53, Cycloheximide cs 21
COc1ccc(/C=C/c2nnc(NC(=O)c3ccco3)s2)cc1	none
O=C(Nc1ccc(N2CCN(C(=O)c3cccs3)CC2)cc1)c1ccccc1F	none
Cc1ccc(C(=O)NCCCNC(=O)c2ccco2)cc1C	none
